HT1080-NT tox: kills 2HG-producing HT-1080-NT fibrosarcoma cells; HT-1080-NT fibrosarcoma viability, CellTiter-Glo ATP luminescence, 48 h; hit rate 1.6% among 360,000; Potency, µM (doses to about 46.1 µM), inactives show top-dose activity, negative = less viability, usual class: cytotoxic;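 further: NT is the 2HG producing partner of a matched IDH1 knockdown line; potency means the concentration at half of the fitted maximal effect; 0% = DMSO-treated cells and -100% = media-only wells without cells; nearly all actives have a fitted effect of over 55% in size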
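Fibrosarcoma NT cells, 750 per well in 5% FBS RPMI, were exposed to compound for 48 hours. Viability: CellTiter-Glo luminescence.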
DT40 TDP1 no CPT: qHTS for Inhibitors of human tyrosyl-DNA phosphodiesterase 1 (TDP1): qHTS in cells in absence of CPT | hit rate 15% among 420,000 | DT40 Tdp1-/- hTDP1 cells, no CPT, ATP luminescence, 48 h | Potency, µM (highest dose often 46.2 µM), inactives show top-dose activity change, negative = growth inhibition, most hits filed as inhibitors | AID 686978, 2013; further: potency means the concentration at half of the fitted maximal effect; nearly all actives have a fitted effect of over 55% in size
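Readout: luminescence from CellTiter-Glo after 30 min in the dark at RT. Cells: DT40 Tdp1-/- with stable hTDP1, 400/well. Exposure: compounds alone, ≥48 hr, 37 °C.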
IL1B secr inh: blocks inflammasome-driven IL-1 beta release | AID 743279 | activity change, % at 57.5 µM | hit rate 4.7% among 360,000 | THP-1 LPS/ATP IL-1B secretion, AlphaLISA, 16 h; hits give low values; in the data active means activity change below about -50%; inconclusive means mostly about -30% to -49%
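Secreted IL-1B measured by AlphaLISA bead assay after 16 h compound exposure of THP-1 cells; compounds (final up to 57.5 uM) added 1 h before LPS (250 ng/mL) and ATP (1.25 mM) stimulation; lower signal means less secretion.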
HT1080 IDH1KD tx: toxicity to HT-1080 IDH1 knockdown cells (counter line); HT-1080 IDH1 knockdown viability, ATP luminescence, 48 h; Potency, µM (highest dose often 46.1 µM), for inactives: at the top dose activity, negative = toxicity, actives largely listed as cytotoxic; hit rate 2% among 360,000;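 further: potency means the concentration at half of the fitted maximal effect; 0% = DMSO wells and -100% = cell-free medium wells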
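CellTiter-Glo luminescence after 48 h compound exposure at 37 degrees C of IDH1-knockdown HT-1080 cells in 5% FBS RPMI. %Activity scaled between DMSO wells and cell-free media wells, with curves fitted and assigned curve classes.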
DT40 TDP1 CPT: DT40-hTDP1 cell growth loss with CPT | chicken DT40 Tdp1-/-;hTDP1 cells + 20 nM CPT, ATP luminescence, 48 h | Potency, µM (doses to about 46.2 µM), without a hit: top-dose activity change, negative = growth inhibition, usual class: inhibitors | hit rate 12% among 420,000; further: potency means the concentration at half of the fitted maximal effect; nearly all actives have a fitted effect of over 55% in size
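Chicken DT40 Tdp1-/- cells complemented with human TDP1, 400 cells/well, exposed to compounds plus 20 nM camptothecin for at least 48 h at 37 C; viability read as ATP content by CellTiter-Glo luminescence.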
Active calls of the source: *; u = inconclusive; x = not tested or not shown; [ ] = dose if it differs, or a comment. Rows were chosen to be rich in hits. Some 19% of all compounds tested hit in one or more screens of this group. Unless noted, the call rests on the fitted dose curve; in most records, active means well fitted curve in the direction sought with a large enough effect; inconclusive means small, poorly fitted or top-dose-only effect, or another doubt; inactive means no such curve, though single readings can be large; an effect the other way counts as inactive or inconclusive. Unless noted, on the % scale 0 is the no-effect control and ±100 the full control effect.

SMILES	HT1080-NT tox	DT40 TDP1 no CPT	IL1B secr inh	HT1080 IDH1KD tx	DT40 TDP1 CPT
COc1ccc(CN(C)C(=O)c2ccc3c(=O)n4c(nc3c2)CCC4)cc1	19.7%	-0.6%	21.9	8.0%	5.7%
CSc1ncc(Cl)c(C(=O)Nc2ccc(NC(C)=O)cc2)n1	-3.2%	-18.8%	-17.5	2.1%	2.7%
O=C(Nc1nc2cc3c(cc2s1)OCCO3)C1=COCCO1	14.6µM*	u	-53.0*	13µM*	23.1µM*
CC(Sc1nnc(Cc2ccccc2)o1)C(=O)Nc1ccccc1[N+](=O)[O-] (centres undefined)	-0.5%	-27.5%	-5.5	-0.3%	-7.7%
O=C(CCCCCn1c(=O)[nH]c2ccccc2c1=O)N1CCN(c2cccc(C(F)(F)F)c2)CC1	x	0.581µM*	x	x	0.581µM*
O=S(=O)(c1ccccc1)c1nnn2c1nc(NC1CCN(Cc3ccccc3)CC1)c1ccccc12	-10.5%	8.2µM*	u	-0.7%	5.8µM*
CC(C)=CC(=O)OCc1cc([N+](=O)[O-])cc2c1OCOC2	-15.1%	-11.7%	-52.9*	-6.5%	-0.7%
Cc1ccccc1-c1cc(-c2ccccc2O)n[nH]1	u	23.1µM*	-9.4	u	20.6µM*
CCSc1oc(-c2cccs2)nc1S(=O)(=O)c1ccccc1	-1.8%	u	0.0	0.7%	u
Cc1ccc(N(CC(=O)NC2CCCC2)C(=O)c2c(C)noc2C)cc1C	1.5%	-18.9%	14.9	1.3%	-4.5%
FC(F)(F)c1cccc(Cn2nnnc2-c2cccc(C(F)(F)F)c2)c1	-9.0%	-27.3%	-2.2	-25.1%	-29.2%
Cc1ccc(S(=O)(=O)n2c(N)nc3ccccc32)cc1	-23.4%	-25.9%	11.4	-27.5%	u
Cc1cc(Nc2ccc(Br)c(C)c2)n2nc(C)nc2n1	-1.2%	-29.4%	-12.6	-4.6%	u
Cc1ccc(Cc2c(-c3ccc(C)cc3)nc3c(C)cc(Br)cn23)cc1	u	16.4µM*	0.0	-29.7%	16.4µM*
CCOc1cc(CNCc2ccccc2)ccc1OCC(=O)NC1CCCCC1	-14.4%	16.4µM*	-5.7	1.3%	18.4µM*
CC1(C)S[C@@H]2[C@H](NC(=O)[C@H](NC(=O)N3CCN(S(C)(=O)=O)C3=O)c3ccccc3)C(=O)N2[C@H]1C(=O)O	x	-27.9%	x	x	-3.4%
O=C(N/N=C/c1ccc2c(c1)OCO2)c1ccc(NC(=O)c2ccc(F)cc2)cc1	u	u	-2.4	-8.8%	u
O=c1nc(/C=C/c2ccccc2C(F)(F)F)cc(C(F)(F)F)[nH]1	0.7%	-15.6%	-14.0	-0.5%	-11.0%
Cc1cc(Br)ccc1OCCCCNC(C)(C)C	13µM*	20.6µM*	u	u	u
CCn1c(=O)c(C(=O)CN(C)CC(=O)Nc2ccccc2Br)c(N)n(Cc2ccccc2)c1=O	-14.0%	18.4µM*	4.3	-10.4%	20.6µM*
CCc1nc2c(OCC=C(C)C)cccn2c1N(C)C(=O)c1ccc(OC)cc1	u	13µM*	62.7	u	23.1µM*
COc1cccc2c1OCC(C(=O)O)C2 (centres undefined)	11.0%	-0.5%	21.3	u	13.1%
COc1cccc(CNC(=O)CCS(=O)(=O)c2ccc3c(c2)NC(=O)CO3)c1	0.6%	4.6%	6.6	15.2%	5.6%
COCCn1c(C)cc(C(=O)CSc2ccc3ccccc3n2)c1C	-16.2%	u	-4.0	-13.6%	u
O=C(c1ccccc1)c1ccc(CN2C(=O)c3ccccc3C2=O)o1	-0.7%	-1.7%	8.1	5.4%	-4.9%
Cc1cc(C(=O)Nc2ccccc2-c2nc(CNC(=O)c3sc(C)nc3C)c(C)o2)c(C)o1	x	-13.0%	x	x	-8.6%[9.04 µM]
